Drawing on PubChem BioAssay, this text covers viability for five compounds.

Active and inactive are the calls of the source.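 Rule for the calls: active = normalized viability below 100% at a tested concentration; inactive = the rest.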

A short description of this experiment: drug combination growth inhibition, ovarian cancer – cell-based, oncology-focused library, rucaparib conditional, profiling panel (AID 1508598). The conditions noted are these: patient-derived ovarian cancer cells, CellTiter-Glo viability, 144 h; at 0.313 µM; OCI-C5x cells; with rucaparib 10 µM; stronger effect = lower value; 100% = cells with rucaparib alone. (In general: In ATP-based viability assays light output follows the ATP content of the culture.)
A word on the viability: it is a read-out of living cells in per cent, often relative to untreated cells. For the compound `CC(=O)O[C@H]1C(=O)[C@@]2(C)C([C@H](OC(=O)c3ccccc3)[C@]3(O)C[C@H](OC(=O)[C@H](O)[C@@H](NC(=O)c4ccccc4)c4ccccc4)C(C)=C1C3(C)C)[C@]1(OC(C)=O)CO[C@@H]1C[C@H]2O` (stereo not given in full), the viability was 36.2% (active).

For the compound `CO[C@H]1C[C@H]2CC[C@@H](C)[C@@](O)(O2)C(=O)C(=O)N2CCCC[C@H]2C(=O)O[C@H]([C@H](C)C[C@@H]2CC[C@H](OC(=O)C(C)(CO)CO)[C@H](OC)C2)CC(=O)[C@H](C)/C=C(\C)[C@@H](O)[C@@H](OC)C(=O)[C@H](C)C[C@H](C)/C=C/C=C/C=C/1C`, the viability was 96.4% (active).

For `CO[C@H]1/C=C\C=C(\C)C(=O)NC2=CC(=O)C(NCCN(C)C)=C(C[C@@H](C)C[C@H](OC)[C@H](O)[C@@H](C)/C=C(\C)[C@@H]1OC(N)=O)C2=O`, the viability is 26.5% (active).

On to `CC(C)(C(=O)NCC(F)(F)C(F)(F)F)C(=O)N[C@H]1C(=O)Nc2ccccc2-c2ccccc21`, for which the viability is 116% (inactive).

For `CC1(C)O[C@@H]2C[C@H]3[C@@H]4CCC5=CC(=O)C=C[C@]5(C)[C@]4(F)[C@H](O)C[C@]3(C)[C@@]2(C(=O)CO)O1`, the viability is 105% (inactive).
